Data published in PubChem BioAssay (NCI).
This is part of a sample that, as a whole, favours compounds with a hit. Of some 79,000 tested, about 15% had one in any assay. Active and inactive are the calls of the source. Rule as the data show it: active = growth inhibition above about 70%; inactive = the rest.

Tests used:
[1] = NCI Yeast Anticancer Drug Screen. Data for the rad50 strain (AID 155);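 also: 0% = growth of vehicle-only cultures of the same strain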; settings: S. cerevisiae rad50 strain growth inhibition; at 50.0 µM; hits give high values
Procedure, shortened: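 DNA repair mutant yeast, compound exposure, growth read-out; inhibition is taken relative to vehicle.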

[2] = NCI Yeast Anticancer Drug Screen. Data for the mec2-1 strain (AID 157); settings: S. cerevisiae mec2-1 strain, at 50.0 µM, hits give high values
Procedure, shortened: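 Each compound was tested on mec2-1 yeast, a strain altered in DNA damage repair or cell cycle control. Growth inhibition is reported relative to vehicle.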

[3] = NCI Yeast Anticancer Drug Screen. Data for the sgs1 mgt1 strain (AID 161);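 also: 0% = growth of cultures given vehicle only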; settings: S. cerevisiae sgs1 mgt1 strain, at 50.0 µM, hits give high values
Procedure, shortened: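 Mutant yeast exposed to compound; growth scored against vehicle-only wells.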

[4] = NCI Yeast Anticancer Drug Screen. Data for the cln2 rad14 strain (AID 165);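 also: 0% = growth equal to vehicle treated cultures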; settings: S. cerevisiae cln2 rad14 strain, at 50.0 µM, hits give high values
Procedure, shortened: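 Test compounds were added to cln2 rad14 yeast cultures; inhibition of growth was then determined by comparison with vehicle treatment.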

[5] = NCI Yeast Anticancer Drug Screen. Data for the bub3 strain (AID 167); settings: S. cerevisiae bub3 mutant strain, at 50.0 µM, hits give high values
Procedure, shortened: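 In this screen, a yeast mutant lacking normal mitotic checkpoint function is challenged with compound. Relative growth versus vehicle gives the inhibition value.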

[6] = NCI Yeast Anticancer Drug Screen. Data for the mlh1 rad18 strain (AID 175); settings: S. cerevisiae mlh1 rad18 strain growth inhibition; at 50.0 µM; hits give high values
Procedure, shortened: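 Inhibition values reflect reduced growth of mutant yeast versus vehicle-treated controls following compound exposure; the mutations affect DNA damage repair.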

Measured: growth inhibition

O=C1c2ccccc2N(Cc2cccc(F)c2)C2=NCCCC12 (stereo not given)
inactive: [1] -4.2% | [2] -39% | [3] 14.2% | [4] 0.35% | [5] 8.3% | [6] 0.35%

C[N+]1(CSC(=O)c2ccccc2)CCCCC1
inactive: [1] 1.95% | [2] 11.5% | [3] 12.3% | [4] 1.6% | [5] -9.75% | [6] 24.9%

CCOC(=O)CNC(=O)C(CSSCC(NC(=O)OCc1ccccc1)C(=O)OC)NC(=O)C(NC(=O)OCc1ccccc1)C(C)C (stereo not given)
inactive: [1] 7.65% | [2] 21.3% | [3] 14.5% | [4] -1.65% | [5] -11.7% | [6] 56.6%

CC(=O)c1cccc(NC(=O)Oc2ccc(Cl)cc2Cc2ccccc2)c1
active: [1] 99.1% | [4] 99.5% | [5] 99.4% | [6] 99%
inactive: [2] 50.2% | [3] 64.1%

O=S1OC(c2ccccc2)C(c2ccccc2)O1 (stereo not given)
inactive: [1] -2.1% | [2] -10.5% | [3] -4.55% | [4] 11.8% | [5] -1.45% | [6] -7.7%

CS(=O)c1ccc(C(F)(F)F)cc1C(=O)O (stereo not given)
inactive: [1] -3.3% | [2] 9.95% | [3] 9.7% | [4] -24.4% | [5] -20.5% | [6] 9.85%

O=C(O)c1cnccn1
inactive: [1] 18.8% | [2] 4.3% | [3] 16.9% | [4] 12.6% | [5] 1.2% | [6] 17.9%

O=C(Nc1ccccc1[N+](=O)[O-])OCc1ccccc1
inactive: [1] -10.7% | [2] 10.4% | [3] 13.5% | [4] 10.1% | [5] 1.6% | [6] 8.2%

C=CCOC(=O)c1cccc(C)c1
inactive: [1] 9.7% | [2] 0.3% | [3] -1% | [4] -41.4% | [5] 9.9% | [6] 7.7%

C[N+](C)(C)/N=C(/c1ccccc1)C1CCCCC1
inactive: [1] -20.2% | [2] -2.1% | [3] -4.35% | [4] -43.5% | [5] 0.4% | [6] 7.7%

O=C(Nc1ccc(F)cc1)C(Br)C(Br)c1ccccc1 (stereo not given)
active: [1] 91% | [2] 88.2% | [3] 93.9% | [5] 81.5% | [6] 95.5%
inactive: [4] 49%

Nc1nc2c3nc(Nc4ccccc4)sc3nc(=O)n2c2sc(Nc3ccccc3)nc12
inactive: [1] 1.85% | [2] 1.65% | [3] 2.75% | [4] -4.15% | [5] -20.3% | [6] 2.6%

O=C1CCC(c2ccccc2)(C2CCN(Cc3ccc(F)cc3)CC2)C(=O)N1 (stereo not given)
inactive: [1] -8.55% | [2] 4.85% | [3] -5.85% | [4] -14.8% | [5] 3.45% | [6] 4.8%

ClCc1ccc(CCc2ccc(CCl)cc2)cc1
inactive: [1] 17.9% | [2] -17.9% | [3] 22.6% | [4] -44.9% | [5] 16.3% | [6] 8.15%

COCCCNc1ccc([N+](=O)[O-])cn1
inactive: [1] -21.4% | [2] -40.6% | [3] -20.4% | [4] 2.2% | [5] -13% | [6] -14.4%

Cc1cc(-c2ccccc2)c(C#N)c(=O)[nH]1
inactive: [1] -4.5% | [2] 12.2% | [3] -10.8% | [4] -14.8% | [5] 3.65% | [6] -7.35%

CC1(C)C(CCO)CC1CCO (stereo not given)
inactive: [1] 2.25% | [2] -2.5% | [3] -1.45% | [4] -0.45% | [5] 0.4% | [6] -7.5%

CCOC(=O)C1SC(=Nc2ccc(Cl)c(Cl)c2)N=C1C (stereo not given)
inactive: [1] -29.9% | [2] -2.8% | [3] -6.4% | [4] 5.9% | [5] -11.7% | [6] -10.1%

NC(=O)n1ccc(CC(O)(C(F)(F)F)C(F)(F)F)n1
inactive: [1] -13.2% | [2] 44% | [3] -2.55% | [4] 55.1% | [5] 2.35% | [6] 22.4%

CN(C)C1=NS(=O)(=O)N=C(N(C)c2ccccc2)O1
inactive: [1] 14.5% | [2] 6.65% | [3] 6.45% | [4] 16.8% | [5] 8.15% | [6] 10.5%

O=C(O)C1(Br)CC1(c1ccccc1)c1ccccc1 (stereo not given)
inactive: [1] 28.2% | [2] 5.25% | [3] 3.65% | [4] -14.1% | [5] -0.7% | [6] 26.1%

CC(C)(C)C([O-])=C1C(=O)c2ccccc2C1=O.CC(C)(C)C([O-])=C1C(=O)c2ccccc2C1=O.CC[O-].CC[O-].[Ti+4]
inactive: [1] 20.1% | [2] 47.1% | [3] 57.4% | [4] 47.3% | [5] 59.2% | [6] 46.2%

CCN(C(=O)NC(C)(C)C)c1cccc(C)c1
inactive: [1] 3.15% | [2] -1.9% | [3] 0.35% | [4] -19.6% | [5] -0.3% | [6] 5.8%

COc1cccc2c1C(=O)c1c(C)c(C)c(C)c(C)c1-2
inactive: [1] 3.3% | [2] 6% | [3] 3.05% | [4] -1.7% | [5] 14.6% | [6] -10.1%

CC(C)CCC[C@@H](C)[C@H]1CC[C@H]2[C@@H]3CC[C@H]4N(C)[C@@H](Cc5ccccc5)CC[C@]4(C)[C@H]3CC[C@]12C
inactive: [1] 21.8% | [2] 27.6% | [3] 32.5% | [4] 24.7% | [5] 15.4% | [6] -0.05%

O=c1[nH]c(-c2ccccc2)c([N+](=O)[O-])c(=O)[nH]1
inactive: [1] 10.7% | [2] -6.25% | [3] -7.65% | [4] -60.2% | [5] 5.95% | [6] 13.6%

N=c1nc2ccc3ccccc3c2nn1-c1ccc([N+](=O)[O-])cc1
active: [1] 88%
inactive: [2] 16.4% | [3] 13.8% | [4] -5.4% | [5] 18.6% | [6] 27.2%

O=C(O)CN1C(=O)C2C3c4ccccc4C(c4ccccc43)C2C1=O (stereo not given)
inactive: [1] -5.65% | [2] -4.7% | [3] 1.25% | [4] -26.6% | [5] -19.6% | [6] 0%

Clc1ccc(OCC(COc2ccc(Cl)cc2)(COc2ccc(Cl)cc2)COc2ccc(Cl)cc2)cc1
inactive: [1] -0.75% | [2] 2.75% | [3] -4.8% | [4] 5.9% | [5] -4.45% | [6] 0.7%

Cn1nnc(/C(N)=N/N=C/c2ccccc2)n1
inactive: [1] 1.95% | [2] -10.8% | [3] -1.55% | [4] -22.2% | [5] -12.6% | [6] -15.4%

Cc1ccc(/C=N/S(=O)(=O)Cc2ccccc2)cc1
inactive: [1] -11.6% | [2] 3.8% | [3] 10.2% | [4] 4.9% | [5] 0.15% | [6] -0.15%

Nc1ncnc2nc[nH]c12
inactive: [1] -8.7% | [2] -6.7% | [3] 13.9% | [4] -24.7% | [5] -12.1% | [6] -5.7%

O=C1CN(c2ccccc2)C(=O)CN1/N=C/c1ccc(O)c(O)c1
inactive: [1] -35.2% | [2] 8.75% | [3] -3.25% | [4] 12.7% | [5] -2.55% | [6] -11.2%

CC(Sc1nc2ccccc2c(=O)[nH]1)c1ccccc1 (stereo not given)
inactive: [1] 3.1% | [2] -1.85% | [3] 3.3% | [4] -21.8% | [5] 7.3% | [6] -6.7%

CCCCCC(CC)OC(=O)Nc1cccc2ccccc12 (stereo not given)
inactive: [1] 6.05% | [2] 7.2% | [3] 10.7% | [4] -9.15% | [5] -3.35% | [6] 0.1%

O=[N+]([O-])c1cccc(C2OCC3(CO2)COC(c2cccc([N+](=O)[O-])c2)OC3)c1 (stereo not given)
inactive: [1] 2.95% | [2] -21.8% | [3] 6.5% | [4] 10.2% | [5] -3.1% | [6] 10.8%

O=C1C(=O)N(c2cc(Cl)ccc2Cl)C(=O)C(=O)C1c1nc2ccccc2s1
inactive: [1] -7.8% | [2] 18.6% | [3] 0.3% | [4] -18.8% | [5] 9.4% | [6] -19.4%

C[C@H](CCC(=O)O[C@@H]1CC[C@@]2(C)C(CC[C@H]3[C@@H]4CC[C@H]([C@H](C)CCc5nc6ccccc6[nH]5)[C@@]4(C)CC[C@@H]32)C1)[C@H]1CC[C@H]2[C@@H]3CCC4C[C@H](O)CC[C@]4(C)[C@H]3CC[C@]12C (stereo not given in full)
inactive: [1] 5.8% | [2] -2.55% | [3] -16.4% | [4] 11.3% | [5] 6.2% | [6] -6.05%

CCCCOC(=O)C(=O)OCCCC
inactive: [1] 13.7% | [2] -2.9% | [3] 3.75% | [4] 14.8% | [5] 21.1% | [6] 17.2%

Cc1cc(NC(C)C)c(C)cc1NC(C)C
inactive: [1] 49% | [2] 31.9% | [3] 47.1% | [4] 21.8% | [5] 33.5% | [6] 43.8%
